PubChem BioAssay (NCATS)
Records with an inconclusive call do not appear. Activity calls are given as the source filed them. The call rests on the fitted dose curve; in most records, active means well fitted curve in the direction sought with a large enough effect in the main read-out, with a control signal flat (not every such curve was filed as active); inconclusive means small, poorly fitted or top-dose-only effect, or effect the other way, or a change in a side signal; inactive means no such curve, though single readings can be large or run the other way.

Experiment: qHTS Validation Assay to Find Inhibitors of Chronic Active B-Cell Receptor Signaling (AID 485345)
Conditions: ABC-DLBCL cells, chronic BCR signaling reporter, CBG luciferase; series mostly up to 46.1 µM; activity change: at the top concentration
From the text: NIH Molecular Libraries Probe Production Network [MLPCN]
NIH Chemical Genomics Center [NCGC]
PI Name: Dr. R. Eric Davis
Diffuse large B-cell lymphoma (DLBCL) is the most common category of non-Hodgkin lymphoma, with ~20,000 new cases per year in the United States. DLBCL should be regarded as a collection of different neoplasms. Microarray gene expression analysis has defined two principal types of DLBCL, named for their similarity to normal B cell stages or activation states: a germinal center B-cell (GCB) type, and an activated B-cell (ABC) type. In ABC-DLBCL, a constitutive high-level activity of the NF-kappaB family of transcription factors has been observed (1) and NF-kappaB target genes are more highly expressed in ABC primary tumors than in GCB tumors. Functional studies have shown a constitutive high-level activity of the IkappaB (inhibitor of kappa-B) kinase (IKK) complex. […] Further analysis of DLBCL primary tumors for NF-kappaB target gene expression imply that although CARD11 is required for constitutive IKK activity in all ABC-DLBCL lines, mutations in CARD11 may be the root cause of IKK activation only in lines or tumors with such mutations. In other words, CARD11 mutations may explain NF-kappaB activation in only 10% of ABC-DLBCL cases. […] This process has been termed 'chronic active BCR signaling' (CABS).
The goal of this screen is to find small-molecule inhibitors of the CABS pathway found in ABC-DLBCL lines using a cell-based assay that measures IkappaBalpa stability, which has already been extensively validated in the OCI-Ly3 line (PubChem AID:445; REF: 4).
A cell-sensor assay for I-kappa-B-alpha stabilization has been developed. The assay uses green (CBG68) and red (CBR) emitting beetle luciferases [Chroma-GloTM developed by Promega Corp.] where the green luciferase is fused to IkappaBalpha and the red luciferase is present in its native state. Both luciferase genes are stably present in the TMD8 human ABC DLBCL cell line, but their expression is under the control of tetracycline-inducible promoters. Following the addition of doxycycline to induce expression of the luciferases, the green luminescence in control cultures rises only slowly because the CBG fusion partner IkappaBalpha is targeted by IKK activity for rapid degradation. In contrast, green luminescence rises rapidly in the presence of proteasome inhibitors or IKK inhibitors. The rise in red luminescence of CBR is not affected by proteasome or IKK inhibitors, and serves as normalization for cell number and nonspecific effects. Compounds were screened as a concentration-titration series that ranged from 46 uM to 3 nM.
NCGC Assay Protocol Summary:
Cells were seeded in 1536-well plates at 5000 cells/4uL in IMDM medium containing 0.5% FBS, w/o phenol red, 1% penicillin/streptomycin. Then, 23 nL of compounds or DMSO were delivered to each well using a pin tool. One uL 20ng/ml doxycycline was then dispensed into white solid 1536-well plates and the plates were incubated at 37C/5% C02 in a cell incubator for 4 hrs. Then 4 uL luminescent substrate mix (in-house prepared: 150 mM Tris-Cl, pH 7.6, 3 mM MgCl2, 1% Triton X-100, 5 mM DTT, 0.2 mM CoA, 0.15 mM ATP, 5 mM D-luciferin, final concentrations) was added to each well. The plate was incubated at r.t. for 10-15 min. The plates were measured on a ViewLux plate reader for green luminescence (540/20 nm filter) and red luminescence (618/8 nm filter). The green and red luminescent signals were corrected for red and green luminescence filter overlap using previously determined filter calibration constants (determined using the procedure outlined in the Promega Technical Manual; REF 4). The %Activity was determined from the ratio of corrected green/red luminescent values. MG132 were used as control. Green luminescent and ratio %Activity was determined by normalizing to the difference in signal between basal cells (0% Activity) and cells incubated with 10 uM of the proteasome inhibitor MG-132 (100% Activity). […]

Row | SMILES | activity change
1 | O=C(O)CCC(=O)N1CCCC1C(=O)O (stereo not given) | -5.08% (inactive)
2 | CCC(=O)N1CCN(C(=O)c2ccccc2)CC1 | 3.08% (inactive)
3 | CN(C)CCC(c1ccc(Br)cc1)c1ccccn1 (stereo not given) | 1.29% (inactive)
4 | O=C(O)C1=CCCNC1 | 1.67% (inactive)
5 | C=CCN1CCc2cc(O)c(O)cc2C(c2ccccc2)C1 (stereo not given) | -3.88% (inactive)
6 | CC(O)C(O)[C@H]1CNc2nc(N)[nH]c(=O)c2N1 (stereo not given in full) | -6.12% (inactive)
7 | CCCc1c(OCCCOc2ccc(OCC(=O)O)cc2)ccc(C(C)=O)c1O | -10.3% (inactive)
8 | CNC(=O)c1cc2c(cn1)[nH]c1ccccc12 | -7.39% (inactive)
9 | O=c1[nH]c(=O)c2nc3ccccc3nc2[nH]1 | 5.03% (inactive)
10 | O=c1onc2n1-c1cc(Br)ccc1OC2 | -10.3% (inactive)
11 | COc1ccccc1N1CCN(CCCCNC(=O)c2ccc3ccccc3c2)CC1 | -21.7% (inactive)
12 | NOCC(=O)O | -1.36% (inactive)
13 | Fc1ccc(CN(C2=NCCN2)c2c(Cl)cccc2Cl)cc1 | -8.59% (inactive)
14 | N[C@@H](CCC(=O)N[C@H](CSN=O)C(=O)NCC(=O)O)C(=O)O | -2.7% (inactive)
15 | O=C(c1ccc2c(c1)OCCO2)N1CCCCC1 | 2.49% (inactive)
16 | Clc1nccc2c1ccc1ccccc12 | 4.84% (inactive)
17 | N[C@@H](Cc1c[nH]c2ccccc12)C(=O)O | -8.81% (inactive)
18 | CNc1cc(NS(=O)(=O)c2ccc(N)cc2)nc(NC)n1 | -15.8% (inactive)
19 | Cn1ccnc1 | 0.273% (inactive)
20 | N[C@@H](Cc1ccc(O)c(I)c1)C(=O)O | 0.175% (inactive)

Row | SMILES | activity change
21 | O=c1ccn([C@@H]2O[C@H](COP(=O)(O)OP(=O)(O)O)[C@@H](O)[C@H]2O)c(=O)[nH]1 | -1.55% (inactive)
22 | COc1ccccc1N1CCN(CCCNc2c(C)c(=O)n(C)c(=O)n2C)CC1 | 0.932% (inactive)
23 | CC(C)C[C@H](NC(=O)C1OC1C(=O)O)C(=O)NCCCCN=C(N)N (stereo not given in full) | -5.01% (inactive)
24 | NCCC1CCCC(CCN)N1 (stereo not given) | -7.44% (inactive)
25 | N=C(N)c1ccccc1 | -3.53% (inactive)
26 | O=C(O)c1cccnc1C(=O)O | -11.9% (inactive)
27 | CN[C@H](CC(=O)O)C(=O)O | -11% (inactive)
28 | CCCOC(=O)c1c(-c2ccccc2)nc(CC)c(C(=O)SCC)c1CCC | -0.19% (inactive)
29 | Oc1cc(O)c2c(c1)O[C@H](c1ccc(O)c(O)c1)[C@@H](O)C2 | -1.58% (inactive)
30 | O=c1[nH]ccc2c(O)cccc12 | -10.1% (inactive)
31 | O=c1cc(-c2ccccc2)[nH]c2nc(Cl)ccc12 | 19.7% (inactive)
32 | COc1ccc(C(=O)NCc2cccnc2)cc1C(=O)NCc1cccnc1 | -23.3% (inactive)
33 | C=CCN1CCc2c(cc(O)c(O)c2Br)[C@@H](c2ccccc2)C1 | -12.8% (inactive)
34 | CC(=O)O[C@H]1Cc2ccccc2N(C(N)=O)c2ccccc21 | -3.28% (inactive)
35 | CN(C)C(=O)/N=N/C(=O)N(C)C | -17.4% (inactive)
36 | CC(C)[C@@H]1CC[C@@H](C)C[C@@H]1P(=O)(c1ccccc1)c1ccccc1 | 2.05% (inactive)
37 | CCCCCC(O)CCCC(=O)O (stereo not given) | -8.8% (inactive)
38 | NC1CONC1=O (stereo not given) | -3.96% (inactive)
39 | CCCCCCCCCC[Si](C)(C)CCC(=O)NC(Cc1ccc(C)cc1)c1ccccc1 (stereo not given) | -13.9% (inactive)
40 | C=C1C[C@@]23CC[C@H]4[C@@](C)(CCC[C@@]4(C)C(=O)O)[C@@H]2CC[C@]1(O)C3 | 2.58% (inactive)
